Only some compounds are listed: those with a hit (about 28% of all), similar ones and a draw of the others.
CYP2C9 inhib: human CYP2C9 inhibition | P11712 | hit rate 20% among 96,000 | CYP2C9 Supersomes, luciferin-H conversion, luminescence | inhibition, % at 5 µM;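 active = blocking of liver enzyme CYP2C9 beyond about 50% at 5 µM, limit read from the data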
Target sequence (P11712 whole entry, looked up): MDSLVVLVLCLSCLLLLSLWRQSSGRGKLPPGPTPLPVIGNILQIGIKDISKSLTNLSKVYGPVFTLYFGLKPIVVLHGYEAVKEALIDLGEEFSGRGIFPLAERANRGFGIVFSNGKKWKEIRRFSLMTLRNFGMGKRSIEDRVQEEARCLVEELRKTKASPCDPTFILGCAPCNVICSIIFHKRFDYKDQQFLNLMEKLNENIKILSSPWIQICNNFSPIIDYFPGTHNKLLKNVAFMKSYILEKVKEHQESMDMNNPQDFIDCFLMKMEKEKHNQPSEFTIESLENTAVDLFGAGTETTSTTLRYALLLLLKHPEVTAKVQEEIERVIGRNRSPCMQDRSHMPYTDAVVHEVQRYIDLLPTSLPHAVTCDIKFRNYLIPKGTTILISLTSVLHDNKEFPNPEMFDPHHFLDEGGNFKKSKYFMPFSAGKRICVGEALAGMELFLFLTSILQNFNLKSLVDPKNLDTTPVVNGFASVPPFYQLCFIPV
CYP2C19 act: increases human CYP2C19 enzyme activity; P33261; recombinant CYP2C19, luciferin-H EGE luminescence; active compounds read high; 0 = fully inhibited enzyme, 1 = untreated enzyme; activation factor at 5 µM; 96,000 tested, under 10 active; AID 1025;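 active = activation factor of at least 2 at 5 µM in the primary screen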;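 also: 0 = wells with 2.5 mM tranylcypromine and 1 = vehicle-only wells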
CYP2C9 activ: CYP2C9 (human) activation | activation factor at 5 µM | P11712 | recombinant CYP2C9, luciferin-H conversion, luminescence; active compounds read high; factor 1 = untreated enzyme, 0 = blocked | hit rate 1.4% among 96,000;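 active = activation factor of 2 or more for CYP2C9 at a 5 µM dose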;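 also: 0 = sulfaphenazole-blocked wells and 1 = vehicle-only wells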
CD11b adhes enh: CD11b/CD18-fibrinogen binding enhancement. AID 1499. activation, % at 10 µM. P05107+P11215. K562 CD11b/CD18 adhesion to fibrinogen, ATPlite luminescence. hit rate 0.07% among 93,000;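 active = 10 µM primary screen giving 50% or more activity, confirmed by 40% or more on retest at that dose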
CD11b adhes inh: CD11b/CD18-fibrinogen binding inhibition. hit rate 0.54% among 93,000. inhibition, % at 10 µM. K562 CD11b/CD18 adhesion to fibrinogen, ATPlite luminescence; Mn2+ added to activate the integrin;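 active = primary inhibition of 50% or more at 10 µM, then 40% or more on retest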
CYP2C19 inh: inhibitors of human CYP2C19; P33261; CYP2C19 Supersomes, luciferin-H EGE luminescence, 30 min; inhibition, % at 5 µM; hit rate 21% among 96,000; AID 778;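 active = CYP2C19 inhibition above a set limit at 5 µM in the primary screen, cut at about 50% in these data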;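 also: plate controls were negative control wells for no effect and 2.5 mM tranylcypromine positive control for full effect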
Numbers without * were called inactive; · = not tested or not shown.

SMILES | CYP2C9 inhib | CYP2C19 act | CYP2C9 activ | CD11b adhes enh | CD11b adhes inh | CYP2C19 inh
O=C(NC12CC3CC(CC(C3)C1)C2)C12CC3CC(C1)CC(n1cnc(Cl)n1)(C3)C2 | -1.7 | 0.7 | 1 | 0.4 | -7.7 | 26.7
NC(=O)COC(=O)c1ccc(Oc2ccccc2)cc1 | 44.3 | 0.4 | 0.6 | -4.7 | -12.1 | 55.4*
CCC(=O)Oc1ccc(C(=O)Nc2cccc(C(=O)c3ccccc3)c2)cc1 | 72.9* | 0.3 | 0.3 | · | · | 71.2*
CCOC(=O)Cc1csc(NC(=O)COc2ccc(N(C)S(=O)(=O)c3cccs3)cc2)n1 | 94.9* | 0 | 0.1 | -0.2 | 30.3 | 96.0*
C=CCNC(=O)c1ccccc1NC(=O)c1cccc2ccccc12 | 10.0 | 0.6 | 0.9 | 2.8 | 13.5 | 42.9
Cc1ccc2c(c1)[nH]c1c(=O)n(CCC3=CCCCC3)cnc12 | 7.1 | 0.4 | 0.9 | 2.6 | 4.3 | 55.3*
N#CC1=C(S)N=C(N)C(c2nc(-c3ccccc3)cs2)C12CCCCC2 (centres undefined) | 67.1* | 0.4 | 0.3 | -2.2 | 2.0 | 59.5*
CCOC(=O)c1sc2nc(N3CCOCC3)c3c(c2c1N)CCN(Cc1ccccc1)C3 | 8.6 | 1 | 0.9 | 6.2 | -7.0 | -4.2
CCOc1ccc(CN(C)CC(=O)Nc2ccc(N3CCOCC3)cc2)cc1OC | · | · | · | 14.0 | 13.9 | ·
Cc1ccc(Oc2ccc(S(=O)(=O)N3CCOCC3)cc2C(N)=O)c(-n2nc3ccccc3n2)c1 | 44.7 | 0.8 | 0.6 | 4.0 | -11.8 | 23.4
Cc1cc(C)cc(OC(=O)N2CCOCC2)c1 | 29.6 | 0.9 | 0.7 | 2.3 | -10.5 | 5.4
CC(=O)Nc1sc2c(c1CN1CCN(c3ccccn3)CC1)CCCC2 | 31.1 | 0.2 | 0.7 | 1.0 | 0.8 | 82.1*
C/C(=N\NC(=O)c1cccc(Br)c1)c1cccc(NC(=O)c2ccc(C)o2)c1 | 2.7 | 1.1 | 1 | 0.4 | -11.8 | -12.0
CC1CCC(NC(=O)CN2C(=O)COc3ccc(S(=O)(=O)N4CCCC4)cc32)CC1 (centres undefined) | · | · | · | 3.9 | -3.2 | ·
O=C1C(=C2SCCCS2)CC/C1=C\c1ccc(F)cc1 | 18.6 | 0.5 | 0.8 | · | · | 51.4*
CC(=O)C(C)Oc1ccc2c3c(c(=O)oc2c1C)CCCC3 (centres undefined) | 45.6 | 0.4 | 0.5 | -5.1 | 7.7 | 58.1*
COc1ccc(N2CCN(S(=O)(=O)c3cccs3)CC2)cc1 | 35.6 | 0.2 | 0.6 | -0.4 | 8.2 | 77.4*
Cc1c(NC(=O)c2cc(CC(C)C)on2)c(=O)n(-c2ccccc2)n1C | 13.7 | 0.9 | 0.9 | -2.9 | 2.9 | 5.5
CC(C)NC(=O)c1cnc(N2CCN(c3ccccn3)CC2)c2ccccc12 | 35.3 | 0.8 | 0.6 | -3.7 | 7.0 | 20.4
COc1cc(Cl)c(S(=O)(=O)NCCN2CCOCC2)cc1Cl | -99.4 | 0.2 | 2* | -1.5 | -3.6 | 81.7*
Fc1ccc(Sc2cc(Cl)c(-c3ccccc3)nn2)cc1 | 56.6* | 0.5 | 0.4 | · | · | 45.4
Oc1cccc(-c2nc3ccc4ccccc4c3c3c2CCC3)c1 | 37.1 | 0.8 | 0.6 | 0.1 | 18.9 | 20.3
Fc1cccc(Cl)c1Cn1nnc2c(N3CCC4(CC3)OCCO4)ncnc21 | 9.2 | 1 | 0.9 | -0.6 | -9.7 | 0.8
Cc1ccc(NC(=O)CCC(=O)OCC(=O)c2ccc(Oc3ccc([N+](=O)[O-])cc3)cc2)c(C)c1 | -16.0 | 0.9 | 1.2 | -2.5 | 15.7 | 8.7
N#CC1=C(SCC(=O)c2ccc(Cl)cc2)NC2=C(C(=O)CCC2)C1c1ccco1 (centres undefined) | 97.2* | 0 | 0 | -9.8 | 5.7 | 98.8*
SMILES | CYP2C9 inhib | CYP2C19 act | CYP2C9 activ | CD11b adhes enh | CD11b adhes inh | CYP2C19 inh
COc1ccc(C(C)=O)cc1CSc1nncn1-c1ccccc1 | · | · | · | 3.9 | 5.2 | ·
O=C(Nc1ccc2oc(-c3ccccc3F)nc2c1)c1ccc2c(c1)OCCO2 | 51.3* | 0.5 | 0.5 | -3.2 | 15.1 | 49.2
CCOC(=O)NC(=O)CSc1nc(C)cc(C)c1C#N | -1.6 | 0.4 | 1 | -4.3 | -6.7 | 57.8*
COc1ccc(N(CC(=O)Nc2cccc(OC)c2)S(=O)(=O)c2c(C)nn(C)c2C)cc1 | 82.8* | 0.3 | 0.2 | · | · | 74.7*
O=c1[nH]c2ccccc2n1C1CCCCC1 | -10.1 | 0.8 | 1.1 | -4.7 | 5.3 | 15.0
CCN1CCN(Cc2ccc(NC(=O)Nc3ccccc3OC)cc2)CC1 | 6.3 | 1.1 | 0.9 | 2.0 | 1.7 | -5.6
COC(=O)C1=C(N)Oc2cc(C)n(CCCn3ccnc3)c(=O)c2C1c1ccc(Cl)cc1 (centres undefined) | 96.6* | 0 | 0 | -1.7 | -9.8 | 99.3*
CCN(CC)CCNC(=O)c1cn(CC)c2ccc(S(=O)(=O)N(C)C)cc2c1=O | -5.0 | 1 | 1.1 | 26.5 | -1.9 | -4.7
O=C(Cc1nc(-c2ccc([N+](=O)[O-])cc2)cs1)Nc1ccccc1 | 62.5* | 0.7 | 0.4 | · | · | 29.7
Cc1ccc(-c2nc3cccnc3o2)cc1NC(=O)COc1ccc(C(C)(C)C)cc1 | 55.3* | 0.7 | 0.4 | 14.2 | -17.0 | 32.8
O=C(O)C1C2C=CC(C2)C1C(=O)Nc1ccc(C(=O)N2CCCCC2)cc1 (centres undefined) | 5.2 | 0.9 | 0.9 | -0.7 | -12.7 | 14.9
CCOC(=O)c1c(C)nc2c(c(SC)nn2-c2ccccc2)c1N | -15.5 | 0.8 | 1.2 | 0.7 | 19.9 | 24.4
CC1CCN(C(=O)Cn2c(=O)n(Cc3ccc4c(c3)OCO4)c(=O)c3ccccc32)CC1 | 53.6* | 0.8 | 0.5 | -1.0 | -11.7 | 22.1
COc1ccc(S(=O)(=O)Nc2c(C(=O)O)[nH]c3ccccc23)c(OC)c1 | 60.6* | 0.9 | 0.4 | -1.6 | -4.9 | 5.7
CCN(C(C)=O)c1nnc(CSc2nc3ccccc3s2)s1 | 1.6 | 0.1 | 1 | 0.7 | -15.4 | 88.4*
Cc1c(C#N)c2ccccc2n1CC(=O)N1CCCC1 | -7.6 | 1.1 | 1.1 | -2.9 | 12.7 | -6.0
CCN(C(=O)c1coc(=O)c(Br)c1)c1ccc2c(c1)OCO2 | 61.6* | 0.4 | 0.4 | 1.4 | -12.7 | 58.8*
O=C(/C=C/c1ccccc1)C1C(=O)c2ccccc2C1=O | · | · | · | -7.1 | 86.8* | ·
O=C(NCc1ccc2c(c1)OCO2)c1cccs1 | 66.9* | 0.1 | 0.3 | -1.6 | -8.3 | 92.7*
COc1ccc(NC(=O)C(Sc2ccccc2)c2ccccc2)c(OC)c1 (centres undefined) | · | · | · | 16.0 | -3.1 | ·
Cc1sc2ncn(CC(=O)NCCCC(=O)N3CCN(c4ncccn4)CC3)c(=O)c2c1C | 24.0 | 1 | 0.8 | 0.6 | 33.7 | 1.1
CCCCCn1c(Sc2nc3ccccc3s2)nc2c1c(=O)[nH]c(=O)n2C | 51.0* | 0.6 | 0.5 | 0.4 | 24.6 | 37.2
Cc1ccc(Nc2n[nH]c(C)c2[N+](=O)[O-])cc1C | · | · | · | 7.5 | -0.3 | ·
Cc1ccc(-c2ccc(C3C(C#N)=C(N)Oc4n[nH]c(C)c43)o2)cc1 (centres undefined) | 37.9 | 0.9 | 0.6 | · | · | 13.5
Cc1csc(NC(=O)CSc2nnc(-c3ccccc3)o2)n1 | 13.0 | 0.8 | 0.9 | -3.5 | -41.7 | 24.4

Bioassay records (PubChem BioAssay)
